# Sampled rows, rich in hits. Any-hit rate of the full collection: about 6.3%.
# Spn PMK inh – blocks S. pneumoniae phosphomevalonate kinase; purified PMK, PK/LDH-coupled NADH absorbance 340 nm; inhibition, % at 10 µM; hit rate 0.49% among 65,000;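 active means top-ranked compounds by inhibition in the single 10 µM screen, taking a fixed number of the strongest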;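 further: 0% = full reaction with DMSO carrier and 100% = background rate without enzyme reaction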
# A340 absorber – absorbance at 340 nm; compound absorbance at 340 nm, fold over control; fold change at 10 µM; 65,000 tested, under 10 active;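 active means at 10 µM dose, initial 340 nm absorbance at least 2 fold that of control wells; inactive means change under 2 fold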;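 further: initial absorbance extrapolated from kinetic A340 decline of NADH oxidation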
# Spn MK inh – blocks S. pneumoniae mevalonate kinase; purified MK, PK/LDH-coupled NADH absorbance 340 nm; inhibition, % at 10 µM; hit rate 0.48% among 65,000; AID 555;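 active means ranked among the strongest by inhibition in the single 10 µM screen, a fixed top-ranked set picked for dose follow-up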
# Autofluor 339 – intrinsic fluorescence of library compounds, ex339/em460 – biochemical, MLSMR library, data from DPM-DC assay, artefact control, profiling panel | hit rate 5.5% among 65,000 | fluorescence fold increase at 10 µM | AID 709 | compound autofluorescence, ex339/em460 nm, NADH buffer; stronger effect = higher value; 1 = no-compound wells, NADH background;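 active means at 10 µM, mean starting fluorescence two-fold or more over control wells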;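 further: signal is the first read of a kinetic run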
# NADH enzymes – inhibition of NAD/NADH coupling enzymes, library profiling | coupled PK/LDH NADH assays, four targets | IC50, µM (top dose mostly 10 µM), without a hit: at the top dose inhibition | hit rate 0.02% among 65,000;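 active means single-dose screening hits from any of four coupled enzyme assays that gave an IC50 when retested across doses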;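 further: the DPM-DC format reads NADH fluorescence rather than 340 nm absorbance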
# Spn DPM-DC inh – S. pneumoniae DPM-DC inhibition | calls only at 10 µM | AID 556 | purified DPM-DC, PK/LDH coupled NADH fluorescence | hit rate 0.49% among 65,000;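 active means the 320 compounds with the highest percent inhibition in the single-dose primary screen, excluding strongly autofluorescent ones, cut at about 32% in these data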;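 further: kinetic rate of NADH fluorescence loss reporting ADP formed by the decarboxylase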
# * marks the source's active call; other numbers are inactive results; i = inactive; · = not tested or not shown; + = active, no number.
SMILES,Spn PMK inh,A340 absorber,Spn MK inh,Autofluor 339,NADH enzymes,Spn DPM-DC inh
COc1ccc(OCC(=O)N2CCN(C(=O)COc3ccc(Br)cc3)CC2)cc1,16.0,0.96,0.0,0.98,4.0%,i
CCOc1cc2nc(-c3ccc(OC)c(OC)c3)nc(N3CCOCC3)c2cc1OC,6.0,1.09,10.0,1.47,15.0%,i
Cc1ccc(NC(=O)CSc2nnc(Cn3c(=O)sc4ccccc43)n2C)cc1Cl,29.0*,1.1,4.0,1.05,11.0%,i
Cn1c(=O)[nH]c(=O)c2c1nc(N1CCOCC1)n2CCCSc1ncccn1,12.0,1.02,6.0,1.14,6.0%,i
CCOC(=O)c1sc2nc(N3CCOCC3)c3c(c2c1N)CCC3,5.0,1.15,17.0,3.64*,11.0%,·
CC(C)(C)c1ccccc1OCCCCCNCCO,52.0*,1.04,44.0*,1.08,32.0%,i
COC(=O)CN(c1ccccn1)S(=O)(=O)c1ccccc1,6.0,1.03,2.0,3.14*,10.0%,i
CN(C)c1ccc(NC(=O)c2cc3c(=O)n4ccccc4nc3n2C)cc1,7.0,1.03,8.0,1.66,6.0%,i
CCCCc1cc(=O)oc2cc(C)cc(OC(C)C(=O)O)c12 (configuration not stated),9.0,1.02,4.0,2.98*,2.0%,·
COc1ccc(-c2nc3cc(NC(=O)Cc4ccc(OC)c(OC)c4)ccc3o2)cc1,15.0,0.98,0.0,2.59*,5.0%,·
N#Cc1c(N)nc2c(c1-c1ccc3c(c1)OCO3)CCCCCC2,0.0,1.08,2.0,1.28,2.0%,i
O=C(COC(=O)c1ccccc1Nc1ccccc1)NCc1ccco1,12.0,0.99,0.0,1.33,4.0%,i
CCOc1ccc2cc(C#N)c(SCC(=O)N3CCCC3)nc2c1,9.0,1.03,13.0,2.15*,8.0%,i
COc1ccc(NC(=O)N(CCCN(C)C)Cc2cc3cc(OC)ccc3[nH]c2=O)cc1,16.0,1.07,7.0,1.77,8.0%,i
Cc1cc(N2CCCCC2)n2ncc(-c3ccccc3)c2n1,12.0,1.04,10.0,2.54*,7.0%,i
O=C(NCC1CCCO1)C1CCC(CNS(=O)(=O)c2ccccc2)CC1 (configuration not stated),17.0,0.96,4.0,0.98,4.0%,i
CCOC(=O)N1CCN(S(=O)(=O)c2ccc(C(=O)Nc3nc4ccccc4s3)cc2)CC1,13.0,1.07,8.0,4.52*,11.0%,·
O=C(NCC1CCS(=O)(=O)C1)Oc1ccccc1 (configuration not stated),6.0,1.02,13.0,1.11,6.0%,i
Cn1c2ccccc2c2cc(C(=O)OCC(=O)N3CC(=O)Nc4ccccc43)sc21,13.0,1.17,0.0,2.1*,7.0%,·
COc1cc(OC)c(N2CC34C=CC(O3)C(C(=O)O)C4C2=O)cc1Cl (configuration not stated),0.0,1.02,8.0,1.07,3.0%,i
Cc1ccc2cc(C#N)c(N3CCCN(C(=O)C4CCCO4)CC3)nc2c1C (configuration not stated),10.0,0.99,7.0,2.36*,11.0%,i
O=C(COc1ccc2c(c1)C(=O)CC1(CCCCC1)O2)NCc1ccccn1,10.0,1.01,0.0,5.08*,5.0%,·
Cc1cc(C)n(-c2nc(NCc3cccnc3)c3c4c(sc3n2)COC(C)(C)C4)n1,7.0,1.08,2.0,3.7*,5.0%,·
Cc1ccc2c(c1)[nH]c1c(=O)n(CCN3CCCCC3)cnc12,11.0,1.08,0.0,1.67,6.0%,i
O=C(N=C1SCC(=O)N1c1ccccc1Cl)c1ccco1,0.0,1.07,0.0,1.1,0.0%,i
SMILES,Spn PMK inh,A340 absorber,Spn MK inh,Autofluor 339,NADH enzymes,Spn DPM-DC inh
N#CC1=C(N)Oc2n[nH]c(-c3ccc(F)cc3)c2C1c1ccncc1 (configuration not stated),11.0,1,0.0,1.08,4.0%,i
c1ccc(-c2cc3c(ccc4nonc43)nn2)cc1,0.0,1.07,0.0,1.09,0.0%,i
C1CCC(c2nn3c(-c4n[nH]c5c4CCC5)nnc3s2)CC1,13.0,1,6.0,1.12,6.0%,i
COc1ccc(CCNC(=O)CC2Nc3cc(C)c(C)cc3NC2=O)cc1OC (configuration not stated),14.0,1.05,2.0,2.15*,6.0%,i
COc1ccc(N2CCN(Cc3cc(=O)oc4c3ccc3ccccc34)CC2)cc1,7.0,1.03,10.0,1.11,6.0%,i
N#Cc1c(NCCCO)nc(NCc2ccccc2)c2c1CCN(Cc1ccccc1)C2,17.0,1.01,13.0,2.42*,23.0%,+

# Assay outcomes from PubChem.
